Laboratory results from PubChem BioAssay AID1458 (National Center for Advancing Translational Sciences (NCATS), 2008).
Hit rate of the full screen: of about 210,000 compounds, about 5,900 (2.8%) were called active. About 5% were inconclusive and are not listed. Calls come from the whole dose curve; as a rule, active = well fitted activation curve with a large enough effect; inconclusive = small, poorly fitted or top-dose-only effect; inactive = no such curve, though single readings can be large or run the other way. The full list was thinned out, with actives kept by preference.

Assay: qHTS Assay for Enhancers of SMN2 Splice Variant Expression; note: nearly all actives have a fitted effect of over 55% in size; for activity change, positive = activation: % of control where 0% means no effect
Settings: HEK293 SMN2-luciferase splicing reporter, luminescence, 30-36 h; series mostly up to 46.1 µM; activity change, positive = activation: at the top concentration
Procedure, shortened: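 HEK293 cells carry an SMN2 […]–luciferase reporter in which exon 7 inclusion puts luciferase in frame. Cells were plated 10-12 h before compound addition, then incubated 30-36 h at 37C. ONE-Glo luminescence was read; sodium butyrate at 4.5 mM final served as control.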
Potency is the fitted concentration of half-maximal effect.

Activity change, positive = activation, inactive:
O=C(Nc1nc2cc3c(cc2s1)OCCO3)c1cccc(S(=O)(=O)N2CCOCC2)c1 -46.1%
Cc1nc(N2CCCCC2)sc1C=O 25%
Cc1ccc(C(=O)Nc2ccc(OCc3cc(=O)n4c(C)csc4n3)cc2)cc1 -4.42%
CCNC(=O)Cn1nc(C)n2c(cc3c(OC)cccc32)c1=O -2.9%
COC(=O)c1ccccc1NC(=O)c1ccc2c(=O)n3c(nc2c1)CCCCC3 0.0369%
Cc1cc([N+](=O)[O-])ccc1NC(=O)C1CCCO1 (centres undefined) -8.2%
O=C(Nc1nc2ccc(S(=O)(=O)N3CCCC3)cc2s1)C1CCCO1 (centres undefined) 25.8%
O=C(Nc1cc(-c2nc3ccccc3o2)ccc1Cl)c1cc([N+](=O)[O-])ccc1N1CCOCC1 7.04%
CN1c2ccccc2-c2nc3ccccc3n2C1c1ccco1 (centres undefined) -14.7%
CN(c1nc2ccccc2n2c(-c3ccco3)nnc12)S(=O)(=O)c1ccccc1 -3.62%
COC(=O)CC1Oc2ccccc2-n2cc(-c3ccccc3)nc21 (centres undefined) -12.5%
COc1cccc(N2CCN(S(=O)(=O)c3cc(Br)cc4c3N(C(=O)C3CC3)CC4)CC2)c1 -2.18%
CCC1CCCCN1C(=O)Cn1c(=O)n(CCCCCC(=O)NCc2ccccc2)c(=O)c2sccc21 (centres undefined) -5.86%
Cc1ccc(C(=O)Nc2ccc(OCc3cc(=O)n4c5c(sc4n3)CCCC5)cc2)cc1 1.24%
CCCCCn1c(CCNC(=O)c2ccc(F)cc2)nc2ccccc21 -27.6%
Cn1c(CN2CCOCC2)nc2cc(NC(=O)c3ccc(Cl)cc3)ccc21 -66.9%
COc1ccc(C2Sc3ccccc3NC3=C2C(=O)c2ccccc23)c(OC)c1OC (centres undefined) 7.57%
Cc1cccc(N(CC(=O)N=Nc2c(O)[nH]c3ccccc23)S(C)(=O)=O)c1C 4.36%
COCC(=O)N=Nc1c(O)[nH]c2ccccc12 16.4%
COc1ccccc1CNC(=O)C(Cc1ccccc1)NS(=O)(=O)c1ccc2c(c1)oc(=O)n2C (centres undefined) 4.66%
C/C(=N\NS(=O)(=O)c1ccc(Br)cc1)c1cccs1 -8.27%
Cc1c(Cl)cnc(NC(=O)COC(=O)c2ccc(S(=O)(=O)NCc3ccco3)cc2)c1Cl 3.97%
O=C(NC1CCC(O)CC1)c1ccc(S(=O)(=O)NCc2ccco2)cc1 (centres undefined) 13%
C/C(=N\NC(=O)COc1c(C)cccc1C)c1cccs1 -0.888%
Cc1cccc(C(CC(=O)NCC2(c3ccccc3)CCCC2)c2ccccc2)c1O (centres undefined) -50.4%
CCOc1ccccc1CNCc1c(C(=O)O)c(C)n(Cc2ccc(C)cc2)c1C 2.44%
O=S(=O)(NCC(c1ccccc1)N1CCc2ccccc21)c1ccccc1 (centres undefined) -3.77%
COc1ccc(S(=O)(=O)Nc2cc3c(C(=O)OC(C)C)c(C)oc3c3ccccc23)cc1 4.13%
Cc1cc2oc(C(=O)N(Cc3ccc(Cl)cc3)Cc3ccco3)c(C)c2cc1Cl 8.31%
COc1ccccc1C(=O)Nc1c(C(=O)Nc2ccc(C)cc2)oc2ccccc12 5.31%
O=C1OC(C(=O)Nc2cccc(Br)c2)Cc2ccccc21 (centres undefined) 0.983%
CC(=O)C1C(c2ccc(Cl)cc2)NC(=O)NC1(O)C(F)(F)F (centres undefined) 7.08%
CC(C)C(=O)Nc1ccc(C(=O)NNC(=O)c2cccs2)cc1 15.1%
NC(=NC(=O)c1ccccc1)N1CCOCC1 8.74%
Cc1cccc(-n2c(C)cc(/C=N/NC(N)=S)c2C)c1 2.47%
CCOc1ncccc1C(=O)OCc1cn2cc(Cl)ccc2n1 0.0582%
COc1ccc(Cc2nc(-c3ccccn3)no2)cc1OC 21.9%
CCOC(=O)CSc1nnc(-c2ccncc2)o1 -22.8%
CCC1CCCCN1Cc1c(O)ccc2c(=O)c(Oc3ccccc3Cl)c(C(F)(F)F)oc12 (centres undefined) -6.73%
COc1ccc(CCNC(=O)CCc2c(C)nc3c(c(C)nn3-c3ccc(C)c(C)c3)c2C)c(OC)c1OC 10.6%
O=C(CS(=O)(=O)Cc1ccccc1)NCC1CCCO1 (centres undefined) -7.83%
Cc1ccc(-c2nn(CCC(=O)Nc3ccc(OC(F)(F)F)cc3)c(=O)c3ccccc23)cc1 -2.18%
O=C(Nc1ccc(S(=O)(=O)N2CCCCC2)cc1)c1cnccn1 -45.6%
Cc1ccc2c(c1)-c1c(cnn1CC(=O)Nc1ccccc1C#N)CO2 -17.6%
CCN(CC)CCNC(=O)c1cc2c(=O)oc3ccc(C)cc3c2s1 -6.23%
Cc1cccc(CC(=O)N2CC(=O)Nc3ccc(F)cc3C2c2ccccc2)c1 (centres undefined) -3.94%
COc1ccc(CCN2C(=O)N(c3cccc(OC)c3)C(=O)C2CC(=O)Nc2ccccc2)cc1 (centres undefined) -6.97%
COc1cc(OC)cc(-c2nc3nc(C)c(CCC(=O)Nc4ccc(C)cc4)c(C)n3n2)c1 -1.68%
COc1ccc(N(C)C(=O)CCS(=O)(=O)c2cccc3nsnc23)cc1 9.32%
Cc1cccc(NC(=O)CSc2nnc(-c3ccco3)o2)c1 13.2%

Potency, active:
N#CC(=C1SC=CS1)c1nc(-c2ccccc2)cs1 11.2 µM
Cc1ccc(S(=O)(=O)NCC(=O)N(CC(=O)NC2CCCCC2)Cc2ccco2)cc1 20 µM
Cn1c(-c2ccco2)nc2cc3ccccc3cc21 2.51 µM
O=C(COc1ccc2oc3c(c2c1)CCCC3)Nc1ccccn1 20 µM
O=C(Nc1cc2ccccc2oc1=O)C1CCCCC1 4.47 µM
Cc1ccc(NC(=O)Nc2ccc3oc(C)nc3c2)cc1 11.2 µM
COc1c2c(cc3occ(-c4ccc5c(c4)OCO5)c(=O)c13)OC(C)(C)C=C2 6.31 µM
COc1cccc(-c2nc3n(n2)C(c2ccccc2Cl)C(C(N)=O)=C(C)N3)c1 (centres undefined) 15.8 µM
CCn1nnnc1SCC(=O)c1ccc(C)cc1C 2.82 µM
O=C(NC1=NCCS1)c1ccc(Cl)s1 15.8 µM
CCOC(=O)c1ccc(-c2ccc(C(=O)Nc3cccnc3)o2)cc1 6.31 µM
S=c1[nH]nc(-c2cccnc2)n1/N=C/C(Cl)=C\c1ccccc1 12.6 µM
CCc1nnc(NC(=O)c2c(O)c3c([nH]c2=O)CCCC3)s1 14.1 µM
COc1ccc(-c2cn3ccsc3n2)cc1 15.8 µM
